This is one part of a sample in which hits are shown more often than they occur.
BL2 CD40 inh – CD40 pathway inhibition in BL2 cells; BL2 NF-kB luciferase reporter, CD40L-induced, 4 h; inhibition, % at 10 µM; 83,000 compounds, 0.94% hits;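 active means mean inhibition of at least 50% with a set share of replicates also reaching that level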;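 further: 0% = neutral control wells and 100% = IKK inhibitor VII at 50 µM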
* = called active by the depositor; [ ] = another dose, or the depositor's remark.

How did O=C(C[C@H]1C=C[C@@H](NC(=O)NC2CCCC2)[C@@H](CO)O1)NCc1ccc(F)cc1 do in these assays?
BL2 CD40 inh: 16

How did C[C@H]1CN([C@@H](C)CO)C(=O)c2ccccc2-c2ccccc2CO[C@H]1CN(C)S(=O)(=O)c1cn(C)cn1 do in these assays?
BL2 CD40 inh: -14[25 µM]

How did Cn1cnc(S(=O)(=O)N2[C@@H]3CNC[C@H]2C3c2ccc(-c3ccccc3F)cc2)c1 (some centres undefined) do in these assays?
BL2 CD40 inh: -3[25 µM]

What do the screens show for `Oc1ccc(CN2CCN(c3ccccc3)CC2)c2cccnc12`?
BL2 CD40 inh: -13

Results for CC(C)NC(=O)Nc1ccc2c(c1)C(=O)N(C)C[C@@H](C)[C@H](CN(C)C)O2 ?
BL2 CD40 inh: -2

How did C[C@H](CO)N1C[C@H](C)[C@@H](CN(C)Cc2ccc(Oc3ccccc3)cc2)OCc2ccccc2-c2c(n(C)c3ccccc23)C1=O do in these assays?
BL2 CD40 inh: 5[25 µM]

How did Cc1cc(SCC(=O)NC2(C#N)CCCCC2)nc2c(C)cccc12 do in these assays?
BL2 CD40 inh: -2

How did N#C[C@H]1[C@@H](c2ccc(C#Cc3ccc(F)cc3)cc2)[C@H](CO)N1C(=O)Nc1ccc(F)cc1 do in these assays?
BL2 CD40 inh: -12

What do the screens show for `O=C(C[C@@H]1CC[C@H]2[C@@H](COC[C@H](O)CN2CC2CCCC2)O1)NCc1ccc(Cl)cc1`?
BL2 CD40 inh: 6

How did Nc1nc2ccccc2cc1S(=O)(=O)c1ccccc1 do in these assays?
BL2 CD40 inh: 6

What do the screens show for `O=C(C[C@H]1CC[C@H]2NC[C@H](O)COC[C@@H]2O1)Nc1ccc(-c2ccccc2)cc1`?
BL2 CD40 inh: -8[25 µM]

Results for c1ccc2c(Nc3nc(-c4ccncc4)nc4ccccc34)cccc2c1 ?
BL2 CD40 inh: 18

What do the screens show for `CCOC(=O)C1CCN(c2ccc(-c3cccs3)nn2)CC1`?
BL2 CD40 inh: 57*

Results for Cc1ccc(S(=O)(=O)N2CCCC2CNC(=O)c2ccc3c(c2)OCO3)cc1 (centres undefined) ?
BL2 CD40 inh: 38*

What do the screens show for `O=C(Nc1ccc2c(c1)CCC2)c1cccs1`?
BL2 CD40 inh: -78

Results for CCCNC(=O)Nc1ccc2c(c1)OC[C@@H](C)N(C(=O)C1CCOCC1)C[C@H](C)[C@H](OC)CN(C)C2=O ?
BL2 CD40 inh: -6[25 µM]

How did C(=NN1CCCCCC1)c1ccc2ccccc2n1 do in these assays?
BL2 CD40 inh: 77*

How did COc1cccc(C#Cc2ccc([C@@H]3[C@@H](C#N)N(C(=O)c4ccccn4)[C@@H]3CO)cc2)c1 do in these assays?
BL2 CD40 inh: 1[25 µM]

What do the screens show for `O=C(NC[C@H]1[C@H](c2ccccc2)[C@H](CO)N1CC1CCCC1)c1ccncc1`?
BL2 CD40 inh: -4[25 µM]

What do the screens show for `C[C@@H]1CN(C)C(=O)c2cc([N+](=O)[O-])ccc2O[C@H]1CN(C)C(=O)OC(C)(C)C`?
BL2 CD40 inh: 26

How did O=C(Nc1cccc2ncccc12)c1cc2ccccc2o1 do in these assays?
BL2 CD40 inh: -10

What do the screens show for `C[C@H](CO)N1C[C@H](C)[C@@H](CN(C)CC2CC2)OCc2ccccc2-c2c(n(C)c3ccccc23)C1=O`?
BL2 CD40 inh: 0

How did COc1cccc(-c2ccc(C3[C@@H]4CN(C(=O)C5CCC5)C[C@H]3N4)cc2)c1 (some centres undefined) do in these assays?
BL2 CD40 inh: 3

What do the screens show for `CO[C@@H](C(=O)N(C)C[C@H]1OCc2ccccc2-c2ccccc2C(=O)N([C@H](C)CO)C[C@@H]1C)c1ccccc1`?
BL2 CD40 inh: -13[25 µM]

What do the screens show for `CO[C@@H]1CN(C)C(=O)c2ccc(NC(=O)Nc3cc(F)ccc3F)cc2OC[C@@H](C)N(C(=O)c2ccccn2)C[C@H]1C`?
BL2 CD40 inh: 1[25 µM]

Results for O=S(=O)(/C(=C\c1ccc(C(F)(F)F)cc1)c1nc2ccccc2[nH]1)c1ccccc1 ?
BL2 CD40 inh: 60*

Results for C[C@@H]1CN([C@@H](C)CO)C(=O)c2ccccc2-c2ccccc2CO[C@H]1CN(C)S(=O)(=O)c1ccc(C(F)(F)F)cc1 ?
BL2 CD40 inh: -13[25 µM]

How did CC[C@H]1C/C=C\C[C@H](c2ccc(OC)cc2OC)NC(=O)[C@H](C)CC(=O)N1 do in these assays?
BL2 CD40 inh: -8[25 µM]

How did COCC(=O)Nc1ccc2c(c1)[C@H]1C[C@H](CC(=O)N3CCOCC3)O[C@@H](CO)[C@H]1O2 do in these assays?
BL2 CD40 inh: -5[25 µM]

How did O=C(C[C@@H]1C[C@@H]2c3cc(NS(=O)(=O)c4ccccc4)ccc3O[C@@H]2[C@H](CO)O1)NCC(F)(F)F do in these assays?
BL2 CD40 inh: 5[25 µM]

What do the screens show for `C/C=C/c1ccc([C@H]2[C@@H](CO)N(C(=O)NCCC)[C@@H]2CNC(=O)C2CCC2)cc1`?
BL2 CD40 inh: 0

How did N#C[C@H]1[C@@H](c2ccc(C#CC3CCCCC3)cc2)[C@@H](CO)N1C(=O)Nc1ccc(F)cc1 do in these assays?
BL2 CD40 inh: 62*[25 µM]

How did CC(C)(C)[C@H](N)C(=O)N[C@H]1CCC2C3CC=C4C[C@@H](O)CC[C@]4(C)C3CC[C@@]21C (some centres undefined) do in these assays?
BL2 CD40 inh: 103*

What do the screens show for `CCCSc1ncnc2sc(C)c(C)c12`?
BL2 CD40 inh: 8

How did N#C[C@@H]1[C@H](c2ccc(C#Cc3ccc(F)cc3)cc2)[C@@H](CO)N1C(=O)C1CCC1 do in these assays?
BL2 CD40 inh: 90*[25 µM]

How did C[C@@H]1CN([C@H](C)CO)C(=O)c2c(c3ccccc3n2C)-c2ccccc2CO[C@H]1CN(C)C(=O)Nc1cccc(F)c1 do in these assays?
BL2 CD40 inh: 5

How did CCCOC(=O)c1ccc(O)c(OC)c1 do in these assays?
BL2 CD40 inh: 15

What do the screens show for `CCCNC(=O)N1[C@H](CO)[C@@H](c2ccccc2-c2ccc(OC)cc2)[C@@H]1C#N`?
BL2 CD40 inh: -3[25 µM]

Results for CNC[C@@H]1Oc2c(cccc2N(C)C)C(=O)N(C)C[C@@H]1C ?
BL2 CD40 inh: -1

Results for C[C@H](CO)N1C[C@H](C)[C@@H](CN(C)Cc2ccccc2)OCc2ccccc2-c2c(n(C)c3ccccc23)C1=O ?
BL2 CD40 inh: 22

Results for Nc1cccc2nc3ccccc3cc12 ?
BL2 CD40 inh: active

Results for CCN(Cc1ccccc1)S(=O)(=O)c1ccc(C(=O)N(CCCN(C)C)c2nc3cc4c(cc3s2)OCCO4)cc1 ?
BL2 CD40 inh: 16

How did C[C@H]1CN([C@@H](C)CO)C(=O)c2c(c3ccccc3n2C)-c2ccccc2CO[C@H]1CN(C)Cc1ccccc1 do in these assays?
BL2 CD40 inh: 12

How did O=C(CN1C(=O)C2CCCCC2C1=O)Nc1nc2ccc(F)cc2s1 (centres undefined) do in these assays?
BL2 CD40 inh: -5

Results for O=c1[nH]c(=O)n(C2CC(O)C(CO)O2)cc1Br (centres undefined) ?
BL2 CD40 inh: -10

What do the screens show for `CC(=O)N(C)C[C@@H]1Oc2ccccc2CC(=O)N(C)C[C@H]1C`?
BL2 CD40 inh: 4

What do the screens show for `Cc1ccc2nc(C(F)(F)F)c(C#N)c(N)c2c1`?
BL2 CD40 inh: 108*

Results for CCc1nnc(NC(=O)C2CCCN(C(=O)c3ccc(Cl)cc3)C2)s1 (centres undefined) ?
BL2 CD40 inh: -40

How did O=C(COC(=O)c1cccs1)c1ccc2c(c1)OCCO2 do in these assays?
BL2 CD40 inh: 113*

What do the screens show for `CCCNC(=O)c1cc2c(c(-c3cccc(-c4cc5ccccc5o4)c3)n1)[C@H](CCO)N(C(=O)NC(C)C)C2`?
BL2 CD40 inh: 56*[25 µM]

Results for Cc1ccc(NC(=O)c2cc(-c3ccccc3)nn2-c2ccccc2)cc1 ?
BL2 CD40 inh: -3

How did COc1cccc(-c2ccc3c(c2)[C@H]2[C@H](CCN2C(=O)C2CCCC2)[C@H](CO)N3)c1 do in these assays?
BL2 CD40 inh: -13

Results for CCCNC(=O)C[C@@H]1C[C@@H]2c3cc(NC(=O)COC)ccc3O[C@@H]2[C@H](CO)O1 ?
BL2 CD40 inh: 0[25 µM]

Screens from PubChem.
